Calls of active or inactive are those of the source.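 Rule for the calls, unless noted: active = viability at or below 30% in both replicate assays; inconclusive = viability at or below 30% in just one of the two assays; inactive = the rest.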
Tests used:
[1] = SK-BR-3 cell growth inhibitors, pilot screen, 24 h, human (AID 572;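 active = viability at or below 10% of carrier control in both of two separate runs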;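 note: compound exposure lasted between 18 and 24 h rather than exactly 24 h; 100% = carrier-treated control wells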); conditions: SK-BR-3 viability, CellTiter-Glo luminescence, at 10 µM, stronger effect = lower value
[2] = HUVEC growth inhibition – cell-based, human, primary screen (AID 575); conditions: HUVEC proliferation, CellTiter-Glo luminescence, 72 h; at 10 µM; stronger effect = lower value;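 note: 100% = median of untreated cell wells with 0.1% DMSO on each plate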
[3] = reversal of MRP1-mediated doxorubicin resistance, pilot screen, H69AR cells, doxorubicin co-treatment (AID 601;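 active = viability loss from added drug above about 55%, and viability with drug at most 40%, in both replicates, limit read from the data, passing the limit was not always enough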); conditions: CellTiter-Glo, 72 h, at 10 µM; for differential viability (reversal): stronger effect = higher value
[4] = 384-well plate pilot, post-Golgi transport modulator project, inhibition of yeast transport mutant growth (AID 636; in the data active = inhibition above about 31%); conditions: absorbance 615 nm, about 18 h, stronger effect = higher value
[5] = growth suppression of yeast trafficking mutant, preliminary HTS, modulators of trafficking downstream of Golgi apparatus project, 1536-format plate, OD 615 nm (AID 637; in the data active = inhibition above about 30%); conditions: yeast transport mutant growth, absorbance 615 nm, 18 h; stronger effect = higher value
[6] = H69AR cells + 2 uM doxorubicin, measured here: viability with 2 uM doxorubicin, stronger effect = lower value
[7] = H69AR cells, compound alone cytotoxicity

In the case of `O=C(CC(SCCO)c1ccc2c(c1)OCO2)c1ccco1` (centres undefined), the viability [1] is reported as 77.5% (inactive), the viability [2] is reported as 95% (inactive) and the differential viability (reversal) ([3]; H69AR cells + 2 uM doxorubicin) is reported as -17.8% (inactive). For the same compound, the viability [3, 6] was 59.3%, the viability [3, 7] was 41.5% and the inhibition [4] was -7.57% (inactive). For the same compound, the inhibition [5] was -3.65% (inactive).

For `CN1CCN(c2ccc(Cl)cc2NC(=O)c2cccc(S(=O)(=O)N(C)C)c2)CC1`, the viability [1] was 93% (inactive), the viability [2] was 71.6% (inactive) and the differential viability (reversal) ([3]; H69AR cells + 2 uM doxorubicin) was 43.3% (inactive). For the same compound, the viability [3, 6] was 24.6%, the viability [3, 7] was 67.9% and the inhibition [4] was -5.47% (inactive). The inhibition [5] was 1.27% (inactive).

For `COc1cc2c(cc1NC(=O)CSc1nnc(Cc3cccs3)n1C)oc1ccccc12`, the viability [1] was 74% (inactive), the viability [2] was 54.4% (inactive) and the differential viability (reversal) ([3]; H69AR cells + 2 uM doxorubicin) was -12.1% (inactive). The viability [3, 6] was 59.9%, the viability [3, 7] was 47.8% and the inhibition [4] was 11.5% (inactive). For the same compound, the inhibition [5] was 4.36% (inactive).

In the case of `Cc1ccc(Cn2c(=N)c(C(=O)NCc3ccco3)cc3c(=O)n4ccccc4nc32)cc1`, the viability [1] is reported as 78% (inactive), the viability [2] is reported as 96.1% (inactive) and the differential viability (reversal) ([3]; H69AR cells + 2 uM doxorubicin) is reported as -0.275% (inactive). For the same compound, the viability [3, 6] was 47.4%, the viability [3, 7] was 47.1% and the inhibition [4] was -5.81% (inactive). The inhibition [5] was -4.36% (inactive).

In the case of `COc1ccc(CCN(C)CCCC(C#N)(c2ccc(OC)c(OC)c2)C(C)C)cc1OC` (centres undefined), the viability [1] is reported as 73% (inactive), the viability [2] is reported as 66.8% (inactive) and the inhibition [4] is reported as -2.34% (inactive). For the same compound, the inhibition [5] was -0.5% (inactive).

With `COc1cc([C@@H]2c3cc4c(cc3[C@H](O)[C@H]3COC(=O)[C@H]23)OCO4)cc(OC)c1OC` the viability [1] was 101% (inactive), the viability [2] was 33.9% (inactive) and the differential viability (reversal) ([3]; H69AR cells + 2 uM doxorubicin) was -32.5% (inactive). The viability [3, 6] was 63.7%, the viability [3, 7] was 31.2% and the inhibition [4] was -2.99% (inactive). For the same compound, the inhibition [5] was -5.67% (inactive).

For `CCCSc1ccc2nc(NC(=O)OC)[nH]c2c1`, the viability [1] was 95% (inactive), the viability [2] was 43.2% (inactive) and the differential viability (reversal) ([3]; H69AR cells + 2 uM doxorubicin) was -28.6% (inactive). The viability [3, 6] was 48.9%, the viability [3, 7] was 20.3% and the inhibition [4] was -1.56% (inactive). The inhibition [5] was 0.17% (inactive).

With `CSc1ccc(-c2cc(=O)c3ccccc3o2)cc1` the viability [1] was 110% (inactive), the viability [2] was 48.1% (inactive) and the differential viability (reversal) ([3]; H69AR cells + 2 uM doxorubicin) was -16.6% (inactive). The viability [3, 6] was 73.6%, the viability [3, 7] was 56.9% and the inhibition [4] was -4.13% (inactive). For the same compound, the inhibition [5] was -4.55% (inactive).

For `COc1ccccc1C(=O)NCC(c1cccnc1)N(C)C` (centres undefined), the viability [1] was 108% (inactive), the viability [2] was 96% (inactive) and the inhibition [4] was -7.12% (inactive). For the same compound, the inhibition [5] was -1.27% (inactive).

With `OCCN1CCN(CCCN2c3ccccc3Sc3ccc(Cl)cc32)CC1` the viability [1] was 53% (inactive), the viability [2] was 1.56% (active) and the differential viability (reversal) ([3]; H69AR cells + 2 uM doxorubicin) was -3.86% (inactive). For the same compound, the viability [3, 6] was 5.27%, the viability [3, 7] was 1.41% and the inhibition [4] was -3.38% (inactive). For the same compound, the inhibition [5] was 47.3% (active).

In the case of `COc1ccc(-c2ccc(-c3noc(-c4ccccc4OC)n3)c(OC)n2)cc1`, the viability [1] is reported as 62% (inactive), the viability [2] is reported as 63.9% (inactive) and the differential viability (reversal) ([3]; H69AR cells + 2 uM doxorubicin) is reported as -2.01% (inactive). For the same compound, the viability [3, 6] was 64.9%, the viability [3, 7] was 62.9% and the inhibition [4] was -4.59% (inactive). The inhibition [5] was 18.9% (inactive).

For `CC(C)CCn1c(SCC#N)nc2c(sc3ccccc32)c1=O`, the viability [1] was 102% (inactive), the viability [2] was 41.2% (inactive) and the differential viability (reversal) ([3]; H69AR cells + 2 uM doxorubicin) was 2.2% (inactive). For the same compound, the viability [3, 6] was 53.6%, the viability [3, 7] was 55.8% and the inhibition [4] was -2.24% (inactive). For the same compound, the inhibition [5] was -7.14% (inactive).

For `CCOC(=O)c1[nH]c2ccc(Br)cc2c1NC(=O)CCN1CCC(C(=O)OCC)CC1`, the viability [1] was 115% (inactive), the viability [2] was 77.3% (inactive) and the differential viability (reversal) ([3]; H69AR cells + 2 uM doxorubicin) was 12% (inactive). For the same compound, the viability [3, 6] was 33.2%, the viability [3, 7] was 45.2% and the inhibition [4] was -2.53% (inactive). For the same compound, the inhibition [5] was 1.27% (inactive).

For `Oc1c(Cl)cc(Cl)cc1Sc1cc(Cl)cc(Cl)c1O`, the viability [1] was 143% (inactive), the viability [2] was 1.36% (active) and the differential viability (reversal) ([3]; H69AR cells + 2 uM doxorubicin) was 0.46% (inactive). The viability [3, 6] was 11%, the viability [3, 7] was 11.4% and the inhibition [4] was -0.78% (inactive). For the same compound, the inhibition [5] was 100% (active).

In the case of `COc1cc(NC(=O)c2ccco2)c(OC)cc1NC(=O)CCC(=O)Nc1cc(C)cc(C)c1`, the viability [1] is reported as 106% (inactive), the viability [2] is reported as 42.5% (inactive) and the differential viability (reversal) ([3]; H69AR cells + 2 uM doxorubicin) is reported as -16.3% (inactive). The viability [3, 6] was 69.4%, the viability [3, 7] was 53.1% and the inhibition [4] was -6.58% (inactive). The inhibition [5] was -0.95% (inactive).

For `O=C(CSc1nc2cc(S(=O)(=O)N3CCOCC3)ccc2o1)NC1CCCc2ccccc21` (centres undefined), the viability [1] was 61% (inactive), the viability [2] was 84.7% (inactive) and the differential viability (reversal) ([3]; H69AR cells + 2 uM doxorubicin) was -4.17% (inactive). For the same compound, the viability [3, 6] was 74.4%, the viability [3, 7] was 70.2% and the inhibition [4] was -3.6% (inactive). The inhibition [5] was -5.82% (inactive).

In the case of `CC1CCN(CCc2nc3cc(NS(=O)(=O)c4ccc(F)cc4)ccc3n2C)CC1`, the viability [1] is reported as 89% (inactive), the viability [2] is reported as 77.6% (inactive) and the differential viability (reversal) ([3]; H69AR cells + 2 uM doxorubicin) is reported as -3.08% (inactive). For the same compound, the viability [3, 6] was 55.5%, the viability [3, 7] was 52.4% and the inhibition [4] was -2.33% (inactive). The inhibition [5] was 0.97% (inactive).

For `C=CCSc1nnc2n(CCc3ccccc3)c(=O)c3c4c(sc3n12)COC(C)(C)C4`, the viability [1] was 124% (inactive), the viability [2] was 72.5% (inactive) and the differential viability (reversal) ([3]; H69AR cells + 2 uM doxorubicin) was 33.1% (inactive). For the same compound, the viability [3, 6] was 13.8%, the viability [3, 7] was 47% and the inhibition [4] was -4.38% (inactive). The inhibition [5] was 1.13% (inactive).

With `O=C(Nc1cnn(C23CC4CC(CC(C4)C2)C3)c1)c1cnn2c(C(F)(F)F)cc(-c3ccco3)nc12` the viability [1] was 95% (inactive), the viability [2] was 58% (inactive) and the differential viability (reversal) ([3]; H69AR cells + 2 uM doxorubicin) was 1.52% (inactive). For the same compound, the viability [3, 6] was 51.8%, the viability [3, 7] was 53.3% and the inhibition [4] was -0.82% (inactive). For the same compound, the inhibition [5] was 8.39% (inactive).

With `C/C=C(/C(=C/C)c1ccc(O)cc1)c1ccc(O)cc1` the viability [1] was 123% (inactive), the viability [2] was 54.9% (inactive) and the differential viability (reversal) ([3]; H69AR cells + 2 uM doxorubicin) was -57.5% (inactive). For the same compound, the viability [3, 6] was 85.2%, the viability [3, 7] was 27.6% and the inhibition [4] was 0.65% (inactive). The inhibition [5] was 25% (inactive).
